Laboratory results published in paper PMC5540273 (PLoS ONE, 2017).

Assays:
Conditions in all cases: concentration: 1 μM,replicates: in singlicate; n = 1
MEK5 = test system: T1, MEK5
T1 construct: gene MAP2K5

MEK6 = test system: T2, MEK6
T2 construct: gene MAP2K6

MELK = test system: MELK
MERTK = test system: MERTK
MET = test system: MET
MINK = test system: T3, MINK
T3 construct: gene MINK1

MKK7 = test system: MKK7
MKNK1 = test system: MKNK1
MKNK2 = test system: MKNK2
MLCK = test system: T4, MLCK
T4 construct: gene MYLK3
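Also: KINOMEscan kinase panel screen.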

SMILES | %Inh (MEK5) | %Inh (MEK6) | %Inh (MELK) | %Inh (MERTK) | %Inh (MET) | %Inh (MINK) | %Inh (MKK7) | %Inh (MKNK1) | %Inh (MKNK2) | %Inh (MLCK)
FC(F)(F)c1cc(Br)cc(Nc2nccc(-c3cnn4ncccc34)n2)c1 [GW810578] | 35% | 12% | 7% | 14% | 0% | 3% | 0% | 19% | 0% | 32%
CC(C(=O)NC1CCN(c2ccnc(Nc3ccc(F)cc3)n2)C1)c1ccc(Cl)cc1 (stereo not drawn) [GSK1379713] | 7% | 0% | 0% | 0% | 0% | 0% | 0% | 5% | 0% | 0%
CC(=O)c1c(-c2ccncc2)[nH]c(-c2ccncc2)c1C [GW493036] | 2% | 0% | 0% | 0% | 11% | 29% | 0% | 14% | 46% | 0%
COc1cc(Nc2nccc(N3CCC(NC(=O)c4cccc(C#N)c4)C3)n2)cc(OC)c1OC (stereo not drawn) [GSK1379751] | 85% | 0% | 0% | 9% | 6% | 0% | 16% | 0% | 67% | 0%
CCn1c(-c2nonc2N)nc2cncc(Br)c21 [SB-738004] | 74% | 10% | 35% | 0% | 0% | 29% | 22% | 10% | 81% | 28%
COc1cc2c(Nc3ccc(NC(=O)c4ccccc4)cc3)ncnc2cc1OCCCN1CCOCC1 [GSK301329] | 99.9% | 0% | 4% | 65% | 50% | 17% | 0% | 0% | 18% | 0%
Cc1cccc2c(-c3ccncc3)c(-c3ccc(F)cc3)nn12.Cl [GW461487] | 6% | 0% | 0% | 5% | 0% | 30% | 0% | 1% | 0% | 0%
Cl.Nc1n[nH]c2cc(-c3ccccn3)ccc12 [GSK2189892] | 45% | 0% | 2% | 0% | 0% | 0% | 0% | 0% | 32% | 0%
OCCn1cc(-c2cnc3nnn(Cc4ccc5ncccc5c4)c3n2)cn1 | 0% | 0% | 32% | 0% | 79% | 0% | 0% | 0% | 0% | 13%
Cc1n[nH]c2cc(Nc3ccnc(Nc4cccc(CN5CCOCC5)c4)n3)ccc12 [GW682569] | 98.6% | 0% | 0% | 85% | 14% | 22% | 0% | 23% | 67% | 0%
COc1cccc(C2=C(Nc3cccc(Cl)c3)C(=O)NC2=O)c1 [SB-341556] | 38% | 0% | 0% | 0% | 0% | 0% | 10% | 0% | 27% | 0%
Nc1nccc(-c2ccc3c(N)n[nH]c3c2)n1 [GSK1034945] | 38% | 0% | 24% | 16% | 0% | 47% | 0% | 11% | 86% | 96.1%
CNC(=O)c1ccccc1Nc1nc(Nc2cccc(CS(C)(=O)=O)c2)ncc1C.O=CO [GSK1520489] | 99.9% | 39% | 94.6% | 100% | 97.3% | 58% | 0% | 0% | 50% | 41%
O=C(Nc1ccccc1)c1cccc(Oc2ccc3nccn3n2)c1 | 9% | 0% | 11% | 0% | 0% | 6% | 0% | 7% | 6% | 1%
Cn1ccc2ncnc(Oc3ccc(NC(=O)Nc4cncc(C(F)(F)F)c4)c(Cl)c3)c21 | 22% | 0% | 0% | 81% | 12% | 0% | 0% | 0% | 0% | 0%
COc1cc2nccc(Nc3ccc(Oc4ccccc4)cc3)c2cc1OC.Cl [GI261656] | 99.9% | 0% | 3% | 12% | 0% | 0% | 0% | 0% | 27% | 0%
COc1cc2ncn(-c3cc(OCC4CCCCC4)c(C(N)=O)s3)c2cc1OC [GSK204559] | 99.6% | 0% | 13% | 33% | 17% | 31% | 0% | 33% | 10% | 3%

SMILES | %Inh (MEK5) | %Inh (MEK6) | %Inh (MELK) | %Inh (MERTK) | %Inh (MET) | %Inh (MINK) | %Inh (MKK7) | %Inh (MKNK1) | %Inh (MKNK2) | %Inh (MLCK)
O=C(Nc1cccc(C(F)(F)F)c1)c1cccc(Oc2ccc3nccn3n2)c1 | 32% | 0% | 0% | 17% | 16% | 12% | 36% | 7% | 26% | 0%
O=c1[nH]cc(-c2ccc(O)cc2)c2sc(-c3ccncc3)cc12 [GSK1033723] | 37% | 0% | 0% | 0% | 0% | 0% | 0% | 12% | 26% | 40%
CN(c1ccc2c(c1)nc(NCc1ccc(F)cc1)n2C)c1ccnc(Nc2ccc(CS(C)(=O)=O)cc2)n1.Cl [GW813244] | 97.9% | 11% | 13% | 77% | 45% | 9% | 4% | 0% | 0% | 0%
CC(=O)Nc1nc2cnc(Nc3cc(NC(=O)c4cccc(CC(C)(C)C#N)c4)ccc3C)nc2s1 | 46% | 0% | 8% | 31% | 7% | 3% | 0% | 0% | 41% | 0%
Cc1nnc(-c2ccc3occ(-c4ccc(S(C)=O)cc4)c3n2)o1 (stereo not drawn) | 0% | 0% | 0% | 0% | 0% | 0% | 0% | 0% | 0% | 0%
COc1ccc(Nc2nccc(N3CCC(NC(=O)c4cccc(C#N)c4)C3)n2)cc1 (stereo not drawn) [GSK1379730] | 8% | 0% | 0% | 24% | 9% | 0% | 17% | 0% | 5% | 3%
CCn1c(-c2nonc2N)nc2cncc(CNC3CCNCC3)c21.Cl [SB-747651] | 32% | 0% | 37% | 0% | 2% | 0% | 0% | 0% | 17% | 0%
C[C@@H]1CCN(C(=O)N2CCCC2)C[C@@H]1N(C)c1ncnc2[nH]ccc12 | 38% | 20% | 13% | 0% | 0% | 30% | 0% | 0% | 58% | 0%
COC(=O)c1cccc(NC(=O)NC2CCN(c3ccnc(NCc4ccc(F)cc4)n3)CC2)c1 [GSK1379860] | 8% | 0% | 0% | 0% | 0% | 0% | 45% | 0% | 9% | 0%
Cl.Cl.NC[C@H](CC1CCCCC1)NC(=O)c1ccc(-c2ccnc3[nH]ccc23)s1 [GSK1581428] | 52% | 27% | 96.4% | 68% | 16% | 67% | 0% | 66% | 97.6% | 74%
CC(C)S(=O)(=O)N1CCN(Cc2ccc3c(c2)nc(NC(=O)c2ccsc2)n3C[C@H](O)c2ccccc2)CC1 [GW635815] | 91.9% | 0% | 28% | 83% | 20% | 60% | 0% | 7% | 0% | 0%
NC(=O)c1ccc(-c2cc3ncnc(SCC(=O)O)c3s2)cc1 | 38% | 0% | 0% | 0% | 0% | 39% | 0% | 6% | 28% | 12%
NC(=O)Nc1sc(-c2ccc(F)cc2)cc1C(N)=O [GW789449] | 89% | 21% | 12% | 10% | 12% | 60% | 0% | 8% | 0% | 0%
O=C(Nc1cccc(Oc2ccc3nccn3n2)c1)Nc1cccc(C(F)(F)F)c1 | 97% | 0% | 10% | 24% | 0% | 27% | 0% | 8% | 0% | 0%
Cn1ccc2ncnc(Oc3ccc(NC(=O)Nc4cccc(C(F)(F)F)c4)c(F)c3)c21 | 35% | 0% | 10% | 98% | 50% | 0% | 0% | 18% | 89% | 0%
CSc1nccc(-c2c(-c3ccc(F)cc3)ncn2CCCN2CCOCC2)n1.Cl [SB-217146] | 36% | 15% | 0% | 5% | 0% | 26% | 0% | 0% | 0% | 0%
